# Results: the supplement of paper PMC10646978
# ± gives the standard deviation.
# What was measured:
# Conditions in all cases: modulator concentration 10 µM
# [1] = test system: RAW-Dual (murine macrophage reporter line); assay: NF-kB reporter (SEAP) activity fold change vs agonist alone; higher = enhanced NF-kB activity
# In short: (§1)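 In 384-well plates holding 50 000 RAW-Dual murine macrophage reporter cells per well, compound at 10 μM final was pre-incubated for 1 hour at 37 °C, after which a PRR agonist was added overnight. Supernatant SEAP read with QUANTI-Blue at 620 nm absorbance reported NF-κB, and Lucia luciferase read with QUANTI-Luc luminescence reported IRF. Fold change values come from dividing each reporter signal by the mean of agonist-only control wells on the same plate, averaged over replicate plates with propagated errors.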
# [2] = test system: RAW-Dual (murine macrophage reporter line); assay: IRF reporter (Lucia luciferase) activity fold change vs agonist alone; higher = enhanced IRF activity
# In short: as §1
# [3] = test system: RAW-Dual (murine macrophage reporter line); assay: viability score (confluency relative to resting cells, overnight) (fraction); higher = more viable, active = viable (0.7 or more)
# In short: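 RAW-Dual macrophages in 384-well plates were exposed overnight to compound at 10 μM final. Confluency was imaged with IncuCyte, and two confluency masks were generated with IncuCyte software over all imaged wells. The viability score is confluency expressed relative to resting cells. Compounds were called viable if both masks exceeded 70% of resting cells.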
# [4] = agonist: CpG ODN 1826 0.5 ug/mL
Structure (SMILES),"NF-kB reporter [1, 4]",NF-kB reporter ([1]; agonist: LPS 0.1 ug/mL),NF-kB reporter ([1]; agonist: MPLA […]),IRF reporter ([2]; agonist: 3'3'-cGAMP 10 ug/mL),IRF reporter ([2]; agonist: LPS 0.1 ug/mL),IRF reporter ([2]; agonist: MPLA […]),viability score [3]
Nc1ccn([C@@H]2O[C@H](CO)[C@@H](O)C2(F)F)c(=O)n1,1.8 ± 0.25,1.07 ± 0.28,1.21 ± 0.11,1.59 ± 0.088,1.61 ± 0.35,1.33 ± 0.31,0.241 (inactive)
COc1nc(C)cnc1NS(=O)(=O)c1cccnc1-c1ccc(-c2nnco2)cc1,0.964 ± 0.21,0.98 ± 0.18,1 ± 0.09,0.852 ± 0.047,0.982 ± 0.26,1.06 ± 0.24,0.979 (active)
CC1=C(C(N)=O)C(c2cccs2)NC(=O)N1 (stereo not given),0.974 ± 0.086,1.03 ± 0.12,0.944 ± 0.034,1.01 ± 0.15,0.963 ± 0.045,0.942 ± 0.063,0.999 (active)
COc1cc(C)ccc1NC(=O)Cc1csc(NC(=O)Nc2ccccc2OC)n1,1.32 ± 0.14,1.02 ± 0.074,0.887 ± 0.1,0.978 ± 0.063,0.793 ± 0.059,0.818 ± 0.26,1 (active)
CCS(=O)(=O)N1N=C(c2ccc(NS(C)(=O)=O)cc2)CC1c1ccccc1 (stereo not given),0.947 ± 0.073,0.998 ± 0.078,1.12 ± 0.12,0.963 ± 0.034,1.29 ± 0.15,1.4 ± 0.23,1.02 (active)
COc1ccc(NC(=O)CN2C(=O)c3ccccc3C2=O)c([N+](=O)[O-])c1,0.798 ± 0.064,0.948 ± 0.087,0.989 ± 0.11,0.963 ± 0.048,1.29 ± 0.082,1.36 ± 0.13,1.01 (active)
O=S(=O)(NCCn1ccn2nccc12)c1ccccc1Br,0.86 ± 0.053,0.904 ± 0.091,1.02 ± 0.065,0.989 ± 0.049,1.14 ± 0.18,1.23 ± 0.34,0.983 (active)
COC(CNC(=O)C(C)(C)Oc1ccc(Cl)cc1)c1cccc(F)c1 (stereo not given),1.27 ± 0.39,1.07 ± 0.055,1.14 ± 0.081,0.96 ± 0.035,0.959 ± 0.16,1.04 ± 0.18,0.973 (active)
COc1ccc(OC)c2sc(NC(=O)C(C)C)nc12,0.97 ± 0.075,1.02 ± 0.059,1 ± 0.031,0.837 ± 0.06,0.885 ± 0.11,0.828 ± 0.14,0.993 (active)
CCc1sc2sncc2c1Br,0.199 ± 0.022,0.817 ± 0.06,1.17 ± 0.11,0.315 ± 0.014,0.713 ± 0.14,0.549 ± 0.076,0.895 (active)
COC(=O)C1=C(C)NC(C)=C(C(=O)OCCN(C)Cc2ccccc2)C1c1cccc([N+](=O)[O-])c1.Cl (stereo not given),0.996 ± 0.055,0.91 ± 0.074,0.887 ± 0.047,1.1 ± 0.052,1.01 ± 0.16,0.988 ± 0.29,0.397 (inactive)
CCOC(=O)C(CCc1ccccc1)NC(C)C(=O)N1C(C(=O)O)CC2CCCCC21 (stereo not given),0.994 ± 0.11,0.925 ± 0.068,1.08 ± 0.1,0.953 ± 0.045,1.24 ± 0.2,1.27 ± 0.29,1.05 (active)
NC(=O)c1cccc2cn(-c3ccc([C@@H]4CCCNC4)cc3)nc12,0.187 ± 0.014,0.573 ± 0.051,0.85 ± 0.072,0.508 ± 0.051,0.559 ± 0.07,0.977 ± 0.088,0.887 (active)
Cn1c(=O)[nH]c2nnc(-c3ccncc3)nc2c1=O,0.815 ± 0.07,0.872 ± 0.077,1.07 ± 0.12,0.935 ± 0.05,1.32 ± 0.15,1.47 ± 0.2,1.02 (active)
CCn1c2ccccc2c2cc(CNCCc3ccc(OC)cc3)ccc21,0.369 ± 0.048,0.539 ± 0.068,1.24 ± 0.1,0.479 ± 0.11,0.556 ± 0.025,2.16 ± 0.28,0.0492 (inactive)
